In PubChem BioAssay AID652115 (Broad Institute, 2013):
Where “and” joins values, the source holds several entries; their conditions need not be identical. Equal values may be shown once. About 3,800 (1.2%) of roughly 330,000 compounds were called active. What follows is part of a selection rich in actives, with near analogues and random picks from the rest. Values without a mark were called inactive. Rule as the data show it: active = inhibition above about 15%; inconclusive = no clear call, values can overlap the other calls; inactive = below that.

Each molecule was assayed against NAD-dependent protein deacylase sirtuin-5, mitochondrial (Homo sapiens) (UniProt Q9NXA8) (assay: SIRT5 desuccinylase inhibitors, primary screen, biochemical, fluorescence imaging, single point, set 5 (AID 652115)). Settings: Purified SirT5, succinyl-peptide AMC, trypsin-coupled fluorescence; at 15 µM; stronger effect = higher value.
Chain of NAD-dependent protein deacylase sirtuin-5, mitochondrial (Homo sapiens) (Q9NXA8 whole entry, looked up): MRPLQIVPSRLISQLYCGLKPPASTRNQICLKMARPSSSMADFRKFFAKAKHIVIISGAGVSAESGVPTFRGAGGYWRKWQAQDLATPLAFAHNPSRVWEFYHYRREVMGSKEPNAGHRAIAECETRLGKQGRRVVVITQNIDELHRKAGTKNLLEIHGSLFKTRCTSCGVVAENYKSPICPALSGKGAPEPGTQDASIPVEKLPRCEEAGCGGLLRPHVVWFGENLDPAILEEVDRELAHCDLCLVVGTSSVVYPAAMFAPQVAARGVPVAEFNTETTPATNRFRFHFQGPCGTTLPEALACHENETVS

Structure (SMILES) | inhibition
COc1ccc(S(=O)(=O)N2CCCCC2)cc1NC(=O)C1CC(=O)N(c2ccc3c(c2)OCCO3)C1 (centres undefined) | -0.216%
C[C@@H]1CN([C@@H](C)CO)S(=O)(=O)c2ccc(C#CCC3CCCC3)cc2O[C@H]1CN(C)Cc1ccc(C(=O)O)cc1 | 17.1% (active)
Cc1ccc2nc(CN(C)C(=O)[C@@H](Cc3ccccc3)NC(=O)[C@H]3O[C@@H](n4ccc(=O)[nH]c4=O)[C@H](O)[C@@H]3O)[nH]c2c1 | 0.009%
COc1cc(C2C3=C(CCCC3=O)OC3=C2C(=O)CCC3)ccc1OCC(=O)Nc1ccccc1 | 1.24%
Cc1c(C(=O)NCC2CCCO2)sc2nc(-c3ccccc3)cn12 (centres undefined) | -9.93%
CN1C(=O)c2cc(NC(=O)C3CCOCC3)ccc2OC[C@@H]2O[C@H](CC(=O)NCc3ccccc3F)CC[C@H]21 | -13.7%
CCCNC(=O)N[C@@H]1C=C[C@H](CC(=O)NC2CCC2)O[C@H]1CO | -0.778%
COc1ccc(CNC(=O)COC(=O)c2ccc(C)c(S(=O)(=O)N3CCOCC3)c2)cc1OC | -1.07%
CN(C)C(CNC(=O)c1cc2ccccc2o1)c1ccccc1 (centres undefined) | -2.25%
C/C=C/c1ccc2c(c1)O[C@H](CN(C)C)[C@H](C)CN([C@H](C)CO)S2(=O)=O | -0.588%
O=C(C1CCC1)N1CC(=O)N2[C@@H](CO)[C@@H](c3ccc(C#Cc4cccc(F)c4)cc3)[C@@H]2C1 | -4.53%
CN1c2ccc(C3=CCCCC3)cc2[C@@H]2[C@@H](CCN2C(=O)Nc2cc(F)ccc2F)[C@@H]1CO | 1.41%
C[C@H]1CN([C@@H](C)CO)C(=O)c2cc(NS(C)(=O)=O)ccc2O[C@H]1CN(C)C(=O)Nc1ccc(C(F)(F)F)cc1 | -4.07%
COc1ccc(NC(=O)CSc2ccc(-c3ccco3)nn2)c(OC)c1 | -1.12%
CN(C)C(=O)c1ccc(-c2ccc(C3[C@@H]4CN(C(=O)Nc5ccccc5)C[C@H]3N4)cc2)cc1 (some centres undefined) | -1.69%
Cc1nnc(SCC2=C(C(=O)O)N3C(=O)C(NC(=O)Cn4nc(C)c(Cl)c4C)C3SC2)s1 (centres undefined) | -1.34%
CC(C)NC(=O)Nc1ccc2c(c1)C(=O)N([C@H](C)CO)C[C@H](C)[C@@H](CN(C)C)OCCCC[C@H](C)O2 | 0.043%
CC(C)NC(=O)N[C@H]1CC[C@@H](CCNC(=O)C2CCC2)O[C@@H]1CO | -0.093%
O=C(C1CCCC1)N1CC(=O)N2[C@H](C1)[C@@H](c1ccc(-c3cccnc3)cc1)[C@@H]2CO | 1.11%
CC(C)Oc1ccc(C(=O)NCC(=O)Nc2ccc3c(c2)CCC3)cc1 | -4.19%
O=C(C[C@@H]1CC[C@@H]2[C@H](COC[C@H](O)CN2S(=O)(=O)c2ccc(Oc3ccccc3)cc2)O1)NCCN1CCCCC1 | -3.74%
COc1cc(C)c(CN2CCN(C(=O)CCC(=O)c3ccc(C)s3)CC2)cc1OC | 19.2% (active)
O=[N+]([O-])c1ccc2c(c1)Nc1nc3ccccc3nc1N2 | 1.03%

Structure (SMILES) | inhibition
Cc1ccccc1-c1ccc(C2[C@@H]3CN(C(=O)C4CCCCC4)C[C@H]2N3)cc1 (some centres undefined) | -6.18% and -1.65%
COCOCCn1cc(CN2CCS(=O)(=O)N(Cc3ccc(-c4ccccc4)cc3)C(CC(C)C)C2=O)nn1 (centres undefined) | -0.714%
CC(C)C#Cc1ccc2c(c1)O[C@H](CN(C)Cc1ccccc1)[C@H](C)CN([C@@H](C)CO)S2(=O)=O | -0.3%
COCC#Cc1cnc2c(c1)C(=O)N([C@H](C)CO)C[C@H](C)[C@H](CN(C)C(=O)C1CCOCC1)O2 | 3.88%
C[C@H]1CN([C@@H](C)CO)C(=O)c2cc(C#CC3CCCC3)cnc2O[C@@H]1CN(C)C(=O)Cc1ccccn1 | 0.934%
C[C@H](CO)N1C[C@H](C)[C@H](CN(C)CC2CCCCC2)OCCCC[C@H](C)Oc2ccc(NS(=O)(=O)c3ccc(F)cc3)cc2C1=O | 13.2%
C[C@H](NC(=O)[C@H]1N[C@H]2c3ccc(-c4ccc(C(=O)N(C)C)cc4)c(=O)n3C[C@H]2[C@@H]1CO)c1ccccc1 | -55.5%
COc1ccc(S(=O)(=O)Nc2ccc3c(c2)C(=O)N([C@H](C)CO)C[C@H](C)[C@@H](CN(C)Cc2ccc(-c4ccccc4)cc2)O3)cc1 | 16.6% (active)
N#Cc1ccc(-c2ccc([C@@H]3[C@H]4CNC[C@@H]3N4Cc3cc(F)ccc3F)cc2)cc1 | -3.56%
C/C=C/c1ccc(C2[C@H]3CNC[C@@H]2N3Cc2cccc(OC)c2)cc1 (some centres undefined) | -2.37% and 0.748%
C[C@@H]1CN([C@@H](C)CO)C(=O)c2cc(C#CC3CCCCC3)cnc2O[C@H]1CN(C)S(=O)(=O)c1ccccc1 | 17.9% (active)
Cc1ccc(-c2csc(NC(=O)Cn3[nH]c(=O)c4ccccc4c3=O)n2)cc1 | 112% (active)
C[C@H](O)C#Cc1ccc2c(c1)O[C@H](CN(C)Cc1ccccn1)[C@@H](C)CN([C@@H](C)CO)S2(=O)=O | 2.94%
CN1[C@@H]2c3ccc(-c4cccc(F)c4)c(=O)n3C[C@@H]2[C@@H](CO)[C@@H]1C(=O)NC1CCC1 | 1.95%
CCOC(=O)c1c(NC(=O)C2(C)Cc3ccccc3C(=O)O2)sc2c1CCCC2 (centres undefined) | -3.61%
C[C@@H]1CN([C@H](C)CO)C(=O)c2cccc(NS(=O)(=O)c3ccc(F)cc3)c2O[C@@H]1CN(C)S(=O)(=O)c1ccccc1 | 3.68%
CCCN1[C@H](C(=O)NC2Cc3ccccc3C2)[C@@H](CO)[C@@H]2Cn3c(cccc3=O)[C@@H]21 | 2.03%
O=C(CN1CCOCC1)N[C@@H]1CC[C@@H](CCNC(=O)C2CCCCC2)O[C@@H]1CO | 7.91%
C[C@@H]1CN([C@H](C)CO)C(=O)c2cc(NC(=O)NC3CCCCC3)ccc2O[C@@H](C)CCCCO[C@H]1CN(C)C(=O)Nc1ccccc1 | 3.67%
O=C1CN(Cc2ccc(F)cc2)C[C@H]2[C@@H](c3ccc(Br)cc3)[C@H](CO)N12 | 2.52%
COc1ccccc1CN1CCNC(=O)C1CC(=O)N(C)CC1CCOCC1 (centres undefined) | -0.968%
C/C=C/c1ccc2c(c1)O[C@H](CN(C)Cc1cccc(F)c1)[C@H](C)CN([C@H](C)CO)S2(=O)=O | 18% (active)
O=C(Cc1ccccn1)NCC[C@H]1CC[C@@H](NS(=O)(=O)c2ccc(F)cc2)[C@H](CO)O1 | -3.9%

Structure (SMILES) | inhibition
C[C@H](CO)N1C[C@H](C)[C@@H](CN(C)C(=O)Nc2ccnc(N3CCOCC3)c2)OCc2ccccc2-c2c(n(C)c3ccccc23)C1=O | -5.68%
O=C(C[C@H]1CC[C@@H]2[C@H](COC[C@H](O)CN2S(=O)(=O)c2ccc(F)cc2)O1)NCCN1CCCCC1 | -1.86%
CO[C@H]1O[C@H](CO)[C@@H](OC(=O)Nc2ccccc2)[C@H](OC(=O)Nc2ccc3c(c2)OCO3)[C@H]1OC(=O)Nc1ccc2c(c1)OCO2 | 2.4%
O=C(O)C(c1ccccc1)N1C(=O)/C(=C\c2ccc(-c3cccc(Cl)c3)o2)SC1=S (centres undefined) | 43.9% (active)
Cc1nnc(NC(=O)c2ccc3nccnc3c2)s1 | 16.3% (active)
CO[C@@H]1CN(C)C(=O)c2ccc(NC(=O)c3cccc(Oc4ccccc4)c3)cc2OC[C@H](C)NC[C@@H]1C | 0.913%
COCC(=O)N1CC2(C1)[C@H](c1ccc(-c3cccc(F)c3)cc1)[C@@H](CO)N2C(=O)COC | -3.18%
CO[C@@H]1CN(C)C(=O)c2cc(NC(=O)C3CCC3)ccc2OC[C@H](C)N(Cc2nccs2)C[C@H]1C | -1.69%
COc1ccc(CN(C)C[C@H]2OCCCC[C@@H](C)Oc3ccc(NS(=O)(=O)c4ccccc4)cc3C(=O)N([C@@H](C)CO)C[C@@H]2C)cc1 | -2.94%
Cn1cnnc1SCC(=O)NNC(=O)COc1ccc(Br)cc1 | -1.96%
Cc1ccc(S(=O)(=O)N(C)C[C@@H]2OCCCC[C@@H](C)Oc3ccc(NS(=O)(=O)c4ccc(F)cc4)cc3C(=O)N([C@H](C)CO)C[C@H]2C)cc1 | 19.9% (active)
C[C@@H]1CN([C@H](C)CO)C(=O)c2cc(NC(=O)Nc3ccc4c(c3)OCO4)ccc2O[C@@H](C)CCCCO[C@@H]1CN(C)Cc1ccc2c(c1)OCO2 | 15.3% (active)
Cc1ccc(C(=O)NCC(=O)NCc2cc(=O)n(C)c(=O)n2C)cc1 | 31.9% (active)
CC(=O)c1nc2ccccc2n1Cc1ccccc1 | -2.51%
C[C@H](CO)N1C[C@H](C)[C@@H](CN(C)S(=O)(=O)c2ccc(F)cc2)Oc2cc(C3=CCCC3)ccc2S1(=O)=O | -0.634%
Cn1cnc(S(=O)(=O)N2C[C@H](O)COC[C@@H]3O[C@H](CC(=O)NC4Cc5ccccc5C4)CC[C@H]32)c1 | 1.91%
CN1CCN(C(=O)C[C@H]2CC[C@@H](NC(=O)c3ccc4c(c3)OCO4)[C@H](CO)O2)CC1 | 1.96%
C[C@H]1CN([C@@H](C)CO)C(=O)Cc2cc(NS(=O)(=O)c3ccccc3)ccc2O[C@@H]1CN(C)Cc1ccc(C(=O)Nc2ccccc2N)cc1 | -3.96%
CN(C(=O)CSc1nncc2ccccc12)C1CCCCC1 | 1.3%
C=CCC[C@H](Cc1ccc(F)cc1)C(=O)OC[C@H](C)NC(=O)[C@H](CC=C)CC(=O)N(CCO)Cc1ccccc1 | 16.9% (active)
O=C(NCC[C@@H]1CC[C@@H](NS(=O)(=O)c2cccc(F)c2)[C@H](CO)O1)C1CC1 | -0.786%
C[C@@H](NC(=O)C[C@H]1C=C[C@@H](NC(=O)CN2CCOCC2)[C@@H](CO)O1)c1ccccc1 | 0.512%
C[C@H]1CN([C@@H](C)CO)C(=O)c2cc(-c3cccc(F)c3)cnc2O[C@@H]1CN(C)S(C)(=O)=O | 0.285% and -8.78%
